SIRT5 inh = blocks human SIRT5 desuccinylation of peptide; 330,000 tested, 1.1% active; Purified SirT5, succinyl-peptide AMC, trypsin-coupled fluorescence; inhibition, % at 15 µM; in the data active means inhibition above about 15%; inconclusive means no clear call, values can overlap the other calls
Target sequence (Q9NXA8 whole entry, looked up): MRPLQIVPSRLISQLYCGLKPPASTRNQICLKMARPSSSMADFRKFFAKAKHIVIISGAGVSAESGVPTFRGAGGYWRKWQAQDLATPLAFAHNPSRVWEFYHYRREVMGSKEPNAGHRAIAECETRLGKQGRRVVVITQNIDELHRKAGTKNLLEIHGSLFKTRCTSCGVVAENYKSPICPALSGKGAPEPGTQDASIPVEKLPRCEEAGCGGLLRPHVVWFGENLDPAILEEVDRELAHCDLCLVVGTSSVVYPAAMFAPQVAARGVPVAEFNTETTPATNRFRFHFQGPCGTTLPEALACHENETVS
PDI inh = PDI (human) enzyme inhibition. P07237. PDI insulin aggregation turbidity, A650, 90 min. inhibition, % at 10 µM. 350,000 tested, 0.052% active. AID 588391;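 active means mean inhibition across replicates of 30% or more, whatever share of single replicates reach that level; inconclusive means mean inhibition below 30% while every single replicate reaches 30%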
ERp5 block = ERp5 (human) disulfide isomerase inhibition | inhibition, % at 9.99 µM | ERp5 insulin aggregation, absorbance 650 nm, 90 min | 350,000 tested, 0.05% active | Q15084;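 active means mean replicate inhibition above about 25%, with every replicate also reaching it, limit read from the data, passing the limit was not always enough; inconclusive means only one of those two criteria met; inactive means neither criterion met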
Rtt109 Vps75 = blocks Candida albicans Rtt109/Vps75 acetyltransferase activity; purified Rtt109/Vps75, ThioGlo CoA-SH fluorescence, 4 h; 330,000 tested, 0.16% active; inhibition, % at 34.9 µM; Q5AAJ8;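 active means inhibition of at least 50% in every replicate; inconclusive means best replicate reaches 50% inhibition but some replicates fall short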
DENV2 CPE rescue = protects cells from dengue virus 2 cytopathic effect | DENV2-infected cells, cytopathic effect rescue, plate reader | CPE inhibition, % at 9.99 µM | 350,000 tested, 1.7% active | AID 651640; in the data active means CPE inhibition above about 20%, passing the limit was not always enough; inconclusive means no clear call, values can overlap the other calls; tested in BHK-21 cells
A number is an active result; - = inactive; ? = inconclusive; . = no result given; + = active, no number; ! = not active in a repeat. Only some compounds are listed: those with a hit (about 2.3% of all), similar ones and a draw of the others.

SMILES | SIRT5 inh | PDI inh | ERp5 block | Rtt109 Vps75 | DENV2 CPE rescue
CO[C@H](CN(C)S(=O)(=O)c1ccc(Cl)cc1)[C@H](C)CN(C(=O)Nc1ccccc1F)[C@@H](C)CO | - | . | - | . | -
C[C@@H]1CN([C@H](C)CO)S(=O)(=O)c2ccc(-c3cccnc3)cc2O[C@H]1CN(C)C(=O)C1CCCCC1 | - | . | - | . | -
CCCNC(=O)[C@@H]1[C@@H](CO)[C@@H]2Cn3c(cccc3=O)[C@H]1N2S(=O)(=O)c1ccccc1F | - | . | - | . | -
Cc1ccc(-c2csc(NCCn3c(C)nc4cc(C(F)(F)F)ccc43)n2)cc1 | . | - | - | - | 45
COCC(=O)N1[C@H](C#N)[C@H](c2ccc(C3=CCCCC3)cc2)[C@H]1CO | - | . | - | . | -
Brc1ccc(-c2ncc(-c3ccccc3)cn2)cc1 | . | - | . | - | .
COc1cc(/C=C/C(=O)O)cc(S(=O)(=O)Nc2cc(S(=O)(=O)N3CCCCC3)ccc2Cl)c1OC | . | - | - | . | -
COc1ccc2c3c(n(C)c2c1)[C@H](CO)N(C(=O)CN1CCOCC1)CC31CCN(C(=O)C2CC2)CC1 | - | . | . | . | -
C[C@@H]1CN([C@H](C)CO)C(=O)c2cc(C#Cc3ccccc3F)cnc2O[C@@H]1CN(C)C(=O)C1CC1 | - | . | - | . | -
Cc1noc(C)c1S(=O)(=O)N(C)C[C@@H]1Oc2ccc(NC(=O)Cn3cnnn3)cc2C(=O)N([C@@H](C)CO)C[C@@H]1C | 23 | . | - | . | -
C[C@H]1CN([C@@H](C)CO)S(=O)(=O)c2ccc(C#Cc3ccc(F)cc3)cc2O[C@H]1CN(C)S(=O)(=O)c1ccc(F)cc1 | 29 | . | - | . | -
CCOc1cccc(CN2CCCC(N3CCc4ccccc4C3)C2)c1O (stereo not given) | - | - | - | - | -
CCC(=O)N(C)C[C@H]1Oc2ncc(-c3ccc(C(=O)N(C)C)cc3)cc2C(=O)N([C@H](C)CO)C[C@@H]1C | - | . | - | . | -
O=C(c1cccc(F)c1)N1CC(=O)N2[C@H](C1)[C@H](c1ccc(-c3ccccc3F)cc1)[C@@H]2CO | - | . | - | . | -
COc1ccccc1NC(=O)COC(=O)c1ccc([N+](=O)[O-])s1 | 23 | - | - | - | -
C[C@H](CO)N1C[C@H](C)[C@H](CN(C)C(=O)c2ccccc2)Oc2cc(C3=CCCCC3)ccc2S1(=O)=O | - | . | - | . | 93
CCCNC(=O)N1C[C@@H](C)[C@H](OC)CN(C)C(=O)c2cc(NS(C)(=O)=O)ccc2OC[C@@H]1C | - | . | - | . | -
COc1ccccc1S(=O)(=O)N(C)C[C@H]1Oc2cc(C#CCC(C)C)ccc2S(=O)(=O)N([C@H](C)CO)C[C@@H]1C | 30 | . | - | . | -
COc1ccc(S(=O)(=O)Nc2cc3c4c(c2)CCN4C(=O)CC3)cc1 | - | - | - | - | 59.9
COc1ccc(NC(=O)N(C)C[C@@H]2OCc3cnnn3CCCC(=O)N([C@@H](C)CO)C[C@@H]2C)cc1 | - | . | - | . | 24!
COC(=O)C1=C(C(=O)OC)[C@@H]2Nc3ccccc3[C@@]23C[C@@H](C(=O)OC)N(C(=O)CC(C)C)C3=N1 | 21 | - | - | - | -
C[C@@H]1CCCCO[C@@H](CN(C)S(=O)(=O)c2cn(C)cn2)[C@@H](C)CN([C@@H](C)CO)C(=O)c2cc(NS(=O)(=O)c3ccc(Cl)cc3)ccc2O1 | - | . | - | . | -
Cc1cccc(-c2ccc(C3[C@@H]4CN(C(=O)Cc5ccncc5)C[C@H]3N4)cc2)c1 (stereo not given in full) | - | . | - | . | -
O=C(C[C@@H]1CC[C@H]2[C@@H](COC[C@H](O)CN2C(=O)Nc2ccc(F)cc2)O1)NC1Cc2ccccc2C1 | - | . | - | . | 25
CCC[N+](CC#Cc1ccccc1)(CCC)CC(=O)c1ccc(Cl)cc1 | . | - | - | - | 46
SMILES | SIRT5 inh | PDI inh | ERp5 block | Rtt109 Vps75 | DENV2 CPE rescue
O=C(C[C@H]1CC[C@H]2[C@@H](COC[C@@H](O)CN2Cc2ccccc2)O1)NCCCN1CCOCC1 | - | . | - | . | -
C[C@H]1CN([C@@H](C)CO)C(=O)Cc2cc(NC(=O)Nc3ccc(F)cc3)ccc2O[C@H]1CN(C)C(=O)Nc1ccc(F)cc1 | 16 | . | - | . | -
C[C@H](NC(=O)C[C@@H]1CC[C@@H]2[C@H](COC[C@H](O)CN2C(=O)Nc2ccccc2)O1)c1ccccc1 | - | . | - | . | 34
O=C(C[C@@H]1CC[C@H](NC(=O)Nc2ccccc2F)[C@H](CO)O1)NCc1ccc(F)cc1 | - | . | - | . | -
O=C(O)c1cc(-c2ccc(/C=N/NC(=S)Nc3ccccc3)o2)ccc1Cl | 16 | - | - | - | -
COc1ccc(C2=Nn3c(nnc3-c3ccccc3Cl)SC2)cc1OCC1CC1 | . | - | - | - | 32
Cc1ccc(/C=C/C(=O)NCc2ccncc2)cc1 | . | - | . | - | .
COc1ccc(C(=O)CCC(=O)NCc2cc(OC)cc(OC)c2)cc1 | - | - | - | - | 35
COc1ccccc1-c1ccc2c(c1)O[C@@H](CN(C)S(=O)(=O)c1ccccc1)[C@H](C)CN([C@H](C)CO)S2(=O)=O | 19 | . | - | . | -
COc1ccc(NC(=O)N(C)C[C@@H]2Oc3ccc(NS(=O)(=O)c4ccc(Cl)cc4)cc3C(=O)N([C@@H](C)CO)C[C@@H]2C)cc1 | - | . | - | . | -
O=C(C[C@H]1CC[C@@H](NC(=O)C2CCOCC2)[C@H](CO)O1)NCc1ccccc1Cl | - | . | - | . | -
COc1ccc(S(=O)(=O)Nc2ccc3c(c2)CC(=O)N([C@H](C)CO)C[C@H](C)[C@H](CN(C)Cc2ccc(Oc4ccccc4)cc2)O3)cc1 | - | . | - | . | -
O=C(COc1ccccc1/C=C1\SC(=O)NC1=O)Nc1ccc(F)cc1 | - | - | - | - | .
C#CCN1C(=O)[C@]2(OCCC=C[C@H]2C)c2ccccc21 | - | . | - | . | 77
O=C1c2ccccc2CN1CCSC(=S)N1CCOCC1 | - | - | - | - | 21.0
CC(C)c1cn(CC[C@@H]2CC[C@H](NC(=O)C3CCOCC3)[C@@H](CO)O2)nn1 | - | . | - | . | 71
CCS(=O)(=O)N1CCCCN2[C@H](CO)[C@H](c3ccc(-c4ccc(C#N)cc4)cc3)[C@H]2C1 | - | . | - | . | 55
CCn1c2ccccc2c2cc(NC(=O)c3ccc([N+](=O)[O-])cc3)ccc21 | . | - | . | - | .
CCS(=O)(=O)Nc1ccc2c(c1)C(=O)N(C)[C@H]1CC[C@@H](CC(=O)NCCOC)O[C@H]1CO2 | - | . | - | . | -
Cc1ccccc1N1C(S)=C(C#N)C(=O)NC1c1cccs1 (stereo not given) | . | - | . | + | .
Cn1ccnc1C(OC(=O)c1ccccc1)C(F)(F)F (stereo not given) | 15 | - | - | - | -
C[C@@H]1CN([C@H](C)CO)C(=O)c2cccc(NC(=O)CCCCCC(=O)Nc3ccccc3N)c2O[C@H]1CN(C)Cc1ccc(Cl)c(Cl)c1 | 15.4 | . | - | . | -
COc1cccc(S(=O)(=O)N[C@H]2C=C[C@H](CC(=O)NCc3ccccc3)O[C@@H]2CO)c1 | - | . | - | . | -

Source: PubChem BioAssay
